# Measurements taken from PubChem BioAssay (NCATS).
# “And” between values parts separate entries of the source, which are not always exact repeats. Equal entries are not always repeated. Values without a mark were called inactive. Records with an inconclusive call do not appear. A call without a number means that no potency is given here. The source made the active and inactive calls. Unless noted, the call rests on the fitted dose curve; in most records, active means well fitted curve in the direction sought with a large enough effect; inconclusive means small, poorly fitted or top-dose-only effect, or another doubt; inactive means no such curve, though single readings can be large; an effect the other way counts as inactive or inconclusive.
# Assays:
# Es-2 = experiment: Primary qHTS to identify gynecologic anti-cancer compounds using libraries of approved drugs and bioactive compounds (AID 1345084); details: Gynecologic cancer cell panel viability, ATPlite luminescence, 48 h; series mostly up to 57.5 µM; further: nearly all actives have a fitted effect of over 55% in size; further: potency means the concentration at half of the fitted maximal effect
# Procedure, shortened: (§1)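 In this quantitative HTS, cell killing is estimated from loss of ATP-dependent luciferase light. Cells see five compound concentrations over a 48 h exposure.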
# HeLa = experiment: as above; details: Gynecologic cancer cell panel viability, ATPlite luminescence, 48 h; series mostly up to 57.5 µM
# Procedure, shortened: as §1
# Hek293T = experiment: as above; details: Gynecologic cancer cell panel viability, ATPlite luminescence, 48 h, control line for the selectivity index; series mostly up to 57.5 µM
# Procedure, shortened: as §1
# JEG-3 = experiment: as above; details: Gynecologic cancer cell panel viability, ATPlite luminescence, 48 h; series mostly up to 57.5 µM
# Procedure, shortened: as §1
# OV90 = experiment: as above; details: Gynecologic cancer cell panel viability, ATPlite luminescence, 48 h; series mostly up to 57.5 µM
# Procedure, shortened: as §1
# PA-1 = experiment: as above; details: Gynecologic cancer cell panel viability, ATPlite luminescence, 48 h; series mostly up to 57.5 µM
# Procedure, shortened: as §1
# SKOV3 = experiment: as above; details: Gynecologic cancer cell panel viability, ATPlite luminescence, 48 h; series mostly up to 57.5 µM
# Procedure, shortened: as §1
# Tov-21-G = experiment: as above; details: Gynecologic cancer cell panel viability, ATPlite luminescence, 48 h; series mostly up to 57.5 µM
# Procedure, shortened: as §1
# Tov112D = experiment: as above; details: Gynecologic cancer cell panel viability, ATPlite luminescence, 48 h; series mostly up to 57.5 µM
# Procedure, shortened: as §1
# [1] = Drug repurposing screens with cells derived from glioblastoma tumor samples (AID 1345199); details: GBM patient neurospheres viability, ATP luminescence, 48 h; further: nearly all actives have a fitted effect of over 40% in size; further: potency means the concentration at half of the fitted maximal effect
# Procedure, shortened: (§2)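 Four patient lines of CD133+ GBM neurospheres were screened at several concentrations; hits were retested in those lines plus three slower-growing GBM lines, using 48-hour treatment and ATP-based viability.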
# astro = experiment: as above; details: viability, ATP luminescence, 48 h; series mostly up to 45.9 µM
# Procedure, shortened: as §2
# [2] = target: Nuclear receptor subfamily 1 group I member 2 (Rattus norvegicus) (UniProt Q9R1A7); experiment: qHTS assay for small molecule activators of the rat pregnane X receptor (rPXR) signaling pathway (AID 651751; call rule not given here); details: rPXR reporter cells, luciferase (One-Glo), 24 h
# [3] = qHTS assay for small molecule activators of the human pregnane X receptor (PXR) signaling pathway (AID 720659; call rule not given here)
# [4] = at 45.9 µM (top of the series), tumour line B
# [5] = at 45.9 µM (top of the series), tumour line D
# [6] = at 46 µM (top of the series), tumour line A
# [7] = at 21.2 µM (top of the series), tumour line B
# [8] = at 21.2 µM (top of the series), tumour line D
# [9] = at 21.3 µM (top of the series), tumour line A
# Chain of Nuclear receptor subfamily 1 group I member 2 (Rattus norvegicus) (Q9R1A7 whole entry, looked up): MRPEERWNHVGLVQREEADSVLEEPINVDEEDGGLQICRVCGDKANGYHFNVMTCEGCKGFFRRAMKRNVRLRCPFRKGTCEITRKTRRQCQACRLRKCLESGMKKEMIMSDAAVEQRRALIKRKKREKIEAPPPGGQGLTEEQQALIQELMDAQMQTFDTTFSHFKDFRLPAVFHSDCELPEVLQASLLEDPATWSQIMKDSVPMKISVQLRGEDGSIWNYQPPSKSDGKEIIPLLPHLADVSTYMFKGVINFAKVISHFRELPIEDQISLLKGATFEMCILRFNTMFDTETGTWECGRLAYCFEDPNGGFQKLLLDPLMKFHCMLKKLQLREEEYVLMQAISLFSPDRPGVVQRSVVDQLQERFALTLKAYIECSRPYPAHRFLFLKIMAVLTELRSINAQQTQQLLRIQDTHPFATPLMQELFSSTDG
Compound,Potency (Es-2),Potency (HeLa),Potency (Hek293T),Potency (JEG-3),Potency (OV90),Potency (PA-1),Potency (SKOV3),Potency (Tov-21-G),Potency (Tov112D),"activity, negative = cell killing [1, 4]","activity, negative = cell killing [1, 5]","activity, negative = cell killing [1, 6]",Potency (astro),max response [2],Potency ([1]; tumour line A),outcome [3],"activity, negative = cell killing [1, 7]","activity, negative = cell killing [1, 8]","activity, negative = cell killing [1, 9]"
CCOP(=S)(OCC)Oc1cc(C)nc(C(C)C)n1,inactive,inactive,inactive,inactive,inactive,inactive,inactive,inactive,inactive,-12.9%,4.41%,-24.4%,inactive,3.69% and 1.39%,,,,,
CCN(CC)CCOC(=O)C(O)(c1ccccc1)c1ccccc1,inactive,inactive,inactive,inactive,inactive,inactive,inactive,inactive,inactive,-7.05%,-0.674%,-16.9%,inactive,,,,,,
O=c1[nH]c2ccccc2n1CCCN1CCC(n2c(=O)[nH]c3cc(Cl)ccc32)CC1,inactive,inactive,inactive,inactive,inactive,inactive,inactive,inactive,inactive,-24.9%,,,inactive,,2.82 µM (active),,,,
C[C@]12C/C(=C/O)C(=O)C[C@@H]1CC[C@@H]1[C@@H]2CC[C@@]2(C)[C@H]1CC[C@]2(C)O,inactive,inactive,inactive,inactive,inactive,inactive,inactive,inactive,inactive,-10.4%,-15.9%,,inactive,-5.34% and -0.621%,,inactive,,,
Cc1ncc(CNC(=O)N(CCCl)N=O)c(N)n1,inactive,inactive,inactive,inactive,35.5 µM (active),inactive,inactive,inactive,inactive,-2.44%,-2.73%,-26.1%,inactive,,,,,,
CC1NCCOC1c1ccccc1 (stereo not given),inactive,inactive,inactive,inactive,inactive,inactive,inactive,inactive,inactive,-0.55%,7.64%,-23.4%,inactive,,,,,,
CCCC(C)(COC(N)=O)COC(=O)NC(C)C (stereo not given),inactive,inactive,inactive,inactive,inactive,inactive,inactive,inactive,inactive,-7.57%,-17.6%,,inactive,6.19% and 1.57%,,,,,
NCC1(CC(=O)O)CCCCC1,inactive,inactive,inactive,inactive,inactive,inactive,inactive,inactive,inactive,,,,inactive,,,,-18.9%,-10.4%,-25.7%
CNCC(O)c1ccc(O)cc1 (stereo not given),inactive,inactive,inactive,inactive,inactive,inactive,inactive,inactive,inactive,,,,inactive,-0.194%,,inactive,9.4%,0.215%,-26.2%
Cn1c(CCCC(=O)O)nc2cc(N(CCCl)CCCl)ccc21,inactive,inactive,inactive,inactive,inactive,inactive,inactive,inactive,inactive,-8.98%,-16.3%,,inactive,,,,,,
Cc1cccc(C)c1NC1=NCCCS1,inactive,inactive,inactive,inactive,inactive,inactive,inactive,inactive,inactive,-12.3%,,,inactive,,17.8 µM (active),,,,
Oc1cccc2cccnc12,inactive,inactive,inactive,inactive,inactive,inactive,inactive,inactive,inactive,-22.3%,-9.58%,,,,,inactive,,,
CC(C)=CC1C(C(=O)OCc2cccc(Oc3ccccc3)c2)C1(C)C (stereo not given),inactive,inactive,inactive,inactive,inactive,inactive,inactive,inactive,inactive,-17.7%,-26.5%,,inactive,,12.6 µM (active),,,,
CCCN1CCC[C@@H]2Cc3nc(N)ncc3C[C@H]21,inactive,inactive,inactive,inactive,inactive,inactive,inactive,inactive,inactive,-7.67%,-0.18%,,inactive,,,,,,
Nc1ccncc1,inactive,inactive,inactive,inactive,inactive,inactive,inactive,inactive,inactive,-0.63%,-4.86%,-29.8%,inactive,-1.96%,,inactive,,,
O=C(O)C(=O)c1cn(Cc2ccccc2)c2ccc(-c3ccc(OC(F)(F)F)cc3)cc12,inactive,inactive,inactive,inactive,inactive,inactive,inactive,inactive,inactive,,,,,,,,,,
